{"source": "PubChem BioAssay AID1063", "about": "(University of Pittsburgh Molecular Library Screening Center, 2008)", "note": "About 18,000 (9%) of roughly 200,000 compounds were called active. Cut-off read from the data, not from the text of the source: active = inhibition above about 50%; inactive = the rest. What follows is part of a selection rich in actives, with near analogues and random picks from the rest.", "data": [{"assay": "antileishmanial activity against promastigotes – primary screen (AID 1063);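 note: promastigotes grown with compound for 44 hours at 28 °C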", "settings": "Leishmania major promastigotes, resazurin fluorescence viability; at 10 µM; hits give high values", "values": [{"smiles": "COc1ccccc1NC(=O)CSc1nnc(C)n1CC1CCCO1", "note": "(centres undefined)", "inhibition": "-2.8% (inactive)"}, {"smiles": "O=c1[nH]c(CN2CCN(S(=O)(=O)c3ccc4c(c3)OCCO4)CC2)nc2sc3c(c12)CCCC3", "inhibition": "26.5% (inactive)"}, {"smiles": "COc1ccccc1CSc1ncc(-c2ccc([N+](=O)[O-])cc2)[nH]1", "inhibition": "76.4% (active)"}, {"smiles": "O=C(Nc1cc(Cl)cc(Cl)c1)C(NCCCO)c1ccccc1", "note": "(centres undefined)", "inhibition": "10.6% (inactive)"}, {"smiles": "O=C(CSc1ccc([N+](=O)[O-])cn1)Nc1ccc(N2CCOCC2)c(Cl)c1", "inhibition": "8.08% (inactive)"}, {"smiles": "CC(C)(C)n1ncc2c(=O)n(Cc3ccc(Cl)cc3)cnc21", "inhibition": "0.21% (inactive)"}, {"smiles": "C=C(C)C1CC=C(C)/C(=N/NC(=O)CCCNc2cccc(C)c2)C1", "note": "(centres undefined)", "inhibition": "-1.55% (inactive)"}, {"smiles": "COc1ccc(C2C(C#N)=C(N)N(c3ncn[nH]3)C3=C2C(=O)CCC3)cc1", "note": "(centres undefined)", "inhibition": "-5.04% (inactive)"}, {"smiles": "CCCCN(CC)C(=S)Nc1ccc2nc3n(c(=O)c2c1)CCCCC3", "inhibition": "55.5% (active)"}, {"smiles": "CN1CCN(Cc2nc3c(c(=O)n(C)c(=O)n3C)n2Cc2cccc3ccccc23)CC1", "inhibition": "58.8% (active)"}, {"smiles": "Cc1ccccc1NCC(=O)N/N=C\\c1ccc([N+](=O)[O-])s1", "inhibition": "101% (active)"}, {"smiles": "O=C(NCCCN1CCN(Cc2ccccc2)CC1)C1CCN(S(=O)(=O)N2CCCC2)CC1", "inhibition": "-6.76% (inactive)"}, {"smiles": "Cn1c(=NC(=O)c2ccc3c(c2)OCCO3)sc2cc(S(C)(=O)=O)ccc21", "inhibition": "-9.12% (inactive)"}, {"smiles": "COc1cc(/C=N/O)ccc1OCc1ccc([N+](=O)[O-])cc1", "inhibition": "51.5% (active)"}, {"smiles": "CCOc1ccc(CN(Cc2ccco2)S(=O)(=O)c2ccc(-n3cnnn3)c(OC)c2)cc1", "inhibition": "95.5% (active)"}, {"smiles": "OC(COc1cccc(OCC(O)CN2CCCC2)c1)CN1CCCC1", "note": "(centres undefined)", "inhibition": "-2.43% (inactive)"}, {"smiles": "O=C(c1cccc(S(=O)(=O)N2CCOCC2)c1)N1CCOCC1", "inhibition": "-2.4% (inactive)"}, {"smiles": "FC(F)(F)c1cccc(Cc2noc(CN3CCC(N4CCCCC4)CC3)n2)c1", "inhibition": "82.7% (active)"}, {"smiles": "COC(=O)c1c(NC(=O)CCCC(=O)O)sc2c1CCCCC2", "inhibition": "-4.64% (inactive)"}, {"smiles": "O=C1Nc2ccccc2C12Nc1ccccc1S2", "note": "(centres undefined)", "inhibition": "-4.59% (inactive)"}, {"smiles": "CSc1sc(C)cc1C1C(C#N)=C(N)N(c2cccnc2)C2=C1C(=O)CCC2", "note": "(centres undefined)", "inhibition": "7.04% (inactive)"}, {"smiles": "Cc1cc(C(=O)CSc2nc(N)cc(=O)[nH]2)c(C)n1-c1cccc(F)c1", "inhibition": "23.6% (inactive)"}, {"smiles": "CCCc1nnc(SCC(=O)N2C(C)CCCC2C)n1CC", "note": "(centres undefined)", "inhibition": "-8.2% (inactive)"}, {"smiles": "NS(=O)(=O)c1ccc(NC(=O)/C=C/c2ccccc2Cl)cc1", "inhibition": "0.13% (inactive)"}, {"smiles": "CC1CC(C)CN(S(=O)(=O)c2ccc(C(=O)NN3CCOCC3)cc2)C1", "note": "(centres undefined)", "inhibition": "6.29% (inactive)"}, {"smiles": "NC(=O)c1c(Nc2nc3c(F)cccc3s2)sc2c1CCCC2", "inhibition": "0.33% (inactive)"}, {"smiles": "c1ccc(COc2ccccc2CNCc2cccnc2)cc1", "inhibition": "75% (active)"}, {"smiles": "N#CCSc1nn(-c2ccc(F)cc2)c(=S)s1", "inhibition": "-4.75% (inactive)"}, {"smiles": "CSc1ccc(CN(C)CC(=O)NCc2ccc(F)cc2)cc1", "inhibition": "-5.11% (inactive)"}, {"smiles": "COC(=O)c1ccc(NC(=O)CSc2nnc(CNc3ccc(OC)cc3)n2C)cc1", "inhibition": "9.68% (inactive)"}, {"smiles": "COc1cc(Cl)c(S(=O)(=O)n2cnc(C)c2)cc1Cl", "inhibition": "2.35% (inactive)"}, {"smiles": "CCOC(=O)N1CCN(Cc2nc(N)nc(Nc3ccc(C)cc3)n2)CC1", "inhibition": "3.79% (inactive)"}, {"smiles": "CCc1ccc(/C=C2\\SC(N3CCOCC3)=NC2=O)cc1", "inhibition": "12.3% (inactive)"}, {"smiles": "CCOC(=O)c1ccc[n+](CC(=O)Nc2ccccc2OC(F)F)c1", "inhibition": "1.13% (inactive)"}, {"smiles": "COc1ccccc1-c1nc(SC)n[nH]1", "inhibition": "-6.03% (inactive)"}, {"smiles": "CCC(C)(C)n1nnnc1C(c1cccs1)N1CCN(c2nc3ccccc3s2)CC1", "note": "(centres undefined)", "inhibition": "81.4% (active)"}, {"smiles": "Cc1ccc(-n2c(=O)c(C#N)cc3c(=O)n4ccccc4nc32)cc1C", "inhibition": "2.63% (inactive)"}, {"smiles": "COc1ccc(OC)c(S(=O)(=O)NCCC(C)C)c1", "inhibition": "-7.99% (inactive)"}, {"smiles": "O=C(Nc1ccccc1)O/N=C1\\CCCCC1c1ccc([N+](=O)[O-])cc1[N+](=O)[O-]", "note": "(centres undefined)", "inhibition": "99.6% (active)"}, {"smiles": "COc1cc(/C=C/C2=CC(C)(C)NC(=S)N2)cc(OC)c1OC", "inhibition": "0.1% (inactive)"}, {"smiles": "C=CCn1c(-c2sc(-c3ccccc3)nc2C)n[nH]c1=S", "inhibition": "-5.29% (inactive)"}, {"smiles": "COc1ccc(NC(=O)/C(Cl)=C(/Cl)S(=O)Cc2ccc(C)cc2)cn1", "note": "(centres undefined)", "inhibition": "101% (active)"}, {"smiles": "CCCCCN(C(=O)NC(=O)Nc1cccc(C)c1C)S(C)(=O)=O", "inhibition": "-14.4% (inactive)"}, {"smiles": "O=C(N/N=C\\c1ccc(Br)cc1)c1ccc(Cn2cccn2)o1", "inhibition": "1.72% (inactive)"}, {"smiles": "O=C(N/N=C/c1cc([N+](=O)[O-])ccc1O)/C(=C\\c1cccs1)NC(=O)c1ccccc1", "inhibition": "85.6% (active)"}, {"smiles": "Cc1nc(N)c(Br)c(C)c1Br", "inhibition": "1.28% (inactive)"}, {"smiles": "CC(C)(C)C(=O)/C(C#N)=C/c1ccc(O)cc1", "inhibition": "-4.15% (inactive)"}, {"smiles": "C=CCNCCCCOc1ccccc1", "inhibition": "34.8% (inactive)"}, {"smiles": "Oc1ccc(/C=N/Nc2ccc(C(F)(F)F)cn2)cc1O", "inhibition": "95.4% (active)"}, {"smiles": "CC(=O)N1CCCc2cc(S(=O)(=O)CCC(=O)N3CCN(c4ccccc4)CC3)ccc21", "inhibition": "-3.41% (inactive)"}, {"smiles": "O=[N+]([O-])c1ccccc1Nc1ccc(O)cc1", "inhibition": "5.07% (inactive)"}, {"smiles": "CCc1ccc(CN2C(=O)c3ccccc3C2C(=O)NCC2CCCO2)cc1", "note": "(centres undefined)", "inhibition": "5.61% (inactive)"}, {"smiles": "CCOC(=O)C1CCCN(C(=O)c2sc3nc(C)nc(N4CCOCC4)c3c2C)C1", "note": "(centres undefined)", "inhibition": "-2.76% (inactive)"}, {"smiles": "CN(C)c1ccc(NC(=O)CSc2n[nH]c(-c3ccco3)n2)cc1", "inhibition": "47% (inactive)"}, {"smiles": "O=C(CSc1nc2ccccc2[nH]1)N/N=C/C=C\\c1ccccc1[N+](=O)[O-]", "inhibition": "40.1% (inactive)"}, {"smiles": "Cc1nnc(SCC(=O)N2CCN(c3ccccc3)CC2)n1-c1ccccc1", "inhibition": "5.01% (inactive)"}, {"smiles": "Cn1nc(-c2ccccc2)c(-c2nc(-c3ccc(Cl)cc3)no2)c1Cl", "inhibition": "-4.1% (inactive)"}, {"smiles": "CCN1CCN(C(=O)CCN2C(=O)c3ccccc3C2=O)CC1", "inhibition": "4.9% (inactive)"}, {"smiles": "CCCCCc1nnc(NC(=O)c2ccc(=O)n(C)n2)s1", "inhibition": "1.57% (inactive)"}, {"smiles": "COc1ccc(OC)c(-c2csc(NC(=O)C3=NNC(=O)CC3)n2)c1", "inhibition": "-4.28% (inactive)"}, {"smiles": "Cc1cccc(C(=O)NCCCN2CCCC2=O)c1", "inhibition": "-4.51% (inactive)"}, {"smiles": "CCC(C)NC(=O)/C=C/c1ccc(S(=O)(=O)NCc2ccco2)cc1", "note": "(centres undefined)", "inhibition": "9.36% (inactive)"}, {"smiles": "NS(=O)(=O)c1ccc(Nc2nc(-c3ccccc3)cs2)cc1", "inhibition": "81.2% (active)"}, {"smiles": "CCOc1cc(/C=C2/C(=N)N3OC(C)=CC3=NC2=O)ccc1OC", "inhibition": "2.63% (inactive)"}]}]}
